Experimental data published in PubChem BioAssay (EPA / NIEHS).
Inconclusive results are not listed. Active and inactive are the calls of the source. The calls were made as follows, unless noted: active = hit-call score of the fitted dose curve at least 0.9, where 1 is the maximum; inactive = score below 0.9.

Experiments:
[1] = molecular target: Cellular tumor antigen p53 (Homo sapiens) (UniProt P04637); experiment: TOX21_p53_BLA_p2_ratio: Tox21 HCT-116 p53 Agonism Beta-lactamase Assay, Ratio, Phase 2 (AID 2283592; active = hit-call score of the fitted dose curve at least 0.9, where 1 is the maximum)
Sequence of Cellular tumor antigen p53 (Homo sapiens) (P04637 whole entry, looked up): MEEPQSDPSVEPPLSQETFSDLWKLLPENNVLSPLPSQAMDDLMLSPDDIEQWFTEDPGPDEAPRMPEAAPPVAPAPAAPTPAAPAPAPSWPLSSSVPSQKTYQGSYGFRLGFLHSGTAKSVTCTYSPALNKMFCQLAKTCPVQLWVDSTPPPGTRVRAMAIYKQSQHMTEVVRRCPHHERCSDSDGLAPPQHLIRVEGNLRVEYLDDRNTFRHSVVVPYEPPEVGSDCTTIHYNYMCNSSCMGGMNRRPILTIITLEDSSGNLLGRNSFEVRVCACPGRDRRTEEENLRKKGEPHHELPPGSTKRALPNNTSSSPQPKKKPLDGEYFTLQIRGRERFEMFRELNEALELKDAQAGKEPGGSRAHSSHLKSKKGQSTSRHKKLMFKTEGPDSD
In short: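 Read-out is the blue/green (460/530 nm, 405 nm excitation) ratio after 2 h CCF4-AM loading, fitted as gain versus DMSO. Compounds, pinned at 217-fold dilution from DMSO stocks, stayed 16 h on HCT-116 beta-lactamase reporter cells seeded 5 h earlier.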

[2] = TOX21_p53_BLA_p3_viability: Viability Assessment in the Tox21 HCT-116 p53 Agonism Beta-lactamase Assay, Phase 3 (AID 2283593; active = hit-call score of the fitted dose curve at least 0.9, where 1 is the maximum;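 also: cells exposed to compound for 16 h before reading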)
In short: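 HCT-116 cells (4000/well) rested 5 h at 37C, then got DMSO compounds by pin tool (217-fold dilution) for 16 h at 37C, 5% CO2. After the bla read, CellTiter-Glo was added and luminescence read at 30 min, room temperature.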

[3] = molecular target: Cellular tumor antigen p53 (Homo sapiens) (UniProt P04637); experiment: TOX21_p53_BLA_p3_ratio: Tox21 HCT-116 p53 Agonism Beta-lactamase Assay, Ratio, Phase 3 (AID 2283596; active = hit-call score of the fitted dose curve at least 0.9, where 1 is the maximum)
In short: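 Cells were seeded at 4000/well, rested 5 h at 37C, then dosed with DMSO compound solutions (217-fold dilution) for 16 h. CCF4-AM substrate was loaded for 2 h at room temperature, and the 460/530 nm emission ratio was fitted for gain of signal versus DMSO.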

[4] = TOX21_p53_BLA_p4_viability: Viability Assessment in the Tox21 HCT-116 p53 Agonism Beta-lactamase Assay, Phase 4 (AID 2283597; active = hit-call score of the fitted dose curve at least 0.9, where 1 is the maximum;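 also: hits lower the luminescence signal meaning cytotoxicity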)
In short: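 Cytotoxicity as reduced cellular ATP (CellTiter-Glo luminescence, 30 min room temperature), measured in the same wells following the CCF4 FRET p53 reading. Human HCT-116 cells received compounds in DMSO (217-fold dilution) for 16 h.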

[5] = molecular target: Cellular tumor antigen p53 (Homo sapiens) (UniProt P04637); experiment: TOX21_p53_BLA_p5_ratio: Tox21 HCT-116 p53 Agonism Beta-lactamase Assay, Ratio, Phase 5 (AID 2283599; active = hit-call score of the fitted dose curve at least 0.9, where 1 is the maximum)
In short: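 HCT-116 cells carrying a p53-inducible beta-lactamase reporter were seeded at 4000 cells/well and dosed after 5 h with compound in DMSO (217-fold dilution). After 16 h at 37C, CCF4-AM substrate was added for 2 h, and the 460/530 nm emission ratio was scored as gain-of-signal versus DMSO.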

[6] = molecular target: Cellular tumor antigen p53 (Homo sapiens) (UniProt P04637); experiment: TOX21_p53_BLA_p4_ratio: Tox21 HCT-116 p53 Agonism Beta-lactamase Assay, Ratio, Phase 4 (AID 2283601; active = hit-call score of the fitted dose curve at least 0.9, where 1 is the maximum)
In short: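 HCT116 cells carrying an inducible beta-lactamase reporter were plated at 4000 cells/well, rested 5 h, then exposed to compounds in DMSO (217-fold dilution) for 16 h at 37C. CCF4-AM substrate was loaded 2 h at room temperature; 460/530 nm emission ratio scored gain-of-signal versus DMSO.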

[7] = CCTE_Shafer_MEA_dev_firing_rate_mean: CCTE's Neural Network Formation Assay for Mean Firing Rate, Shafer Lab (AID 2284031)
In short: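 Extracellular spike frequency, AUC over DIV 5–12 recordings, in rat cortical neuron MEA cultures dosed from plating; loss direction vs DMSO.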

[8] = CCTE_Shafer_MEA_dev_per_burst_spike_percent: CCTE's Neural Network Formation Assay for Percent of Spikes in a Burst, Shafer Lab (AID 2284032)
In short: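 Value is trapezoidal AUC over recordings on days 5, 7, 9 and 12 of the well-mean fraction of spikes falling in single-electrode bursts; rat cortical cultures exposed continuously from plating, treatment renewed DIV 5 and 9, fitted downward against DMSO.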

[9] = CCTE_Shafer_MEA_dev_active_electrodes_number: CCTE's Neural Network Formation Assay for Number of Active Electrodes, Shafer Lab (AID 2284040; active = hit-call score of the fitted dose curve at least 0.9, where 1 is the maximum;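 also: potency for loss of active electrodes versus DMSO so lower counts are hits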)
In short: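 Developing rat cortical networks on MEAs, exposed DIV 0–12. Value is the AUC of active-electrode counts (≥5 spikes/min) from days 5, 7, 9, 12, relative to DMSO.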

[10] = CCTE_Shafer_MEA_dev_bursting_electrodes_number: CCTE's Neural Network Formation Assay for Number of Bursting Electrodes, Shafer Lab (AID 2284043; active = hit-call score of the fitted dose curve at least 0.9, where 1 is the maximum;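 also: potency is for loss of bursting electrodes relative to DMSO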)
In short: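 Counted: electrodes with burst rate ≥1 per 2 min in each well. Cells: primary rat cortex, 1.5 x 10^5/well, on 16-electrode MEA wells. Exposure: DIV 0–12, compound renewed DIV 5 and 9. Recording days 5, 7, 9, 12; AUC vs DMSO baseline.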

[11] = CCTE_Shafer_MEA_dev_per_burst_interspike_interval: CCTE's Neural Network Formation Assay for Burst Interspike Interval, Shafer Lab (AID 2284044)
In short: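 Mean interspike interval within single-electrode bursts, averaged over bursting electrodes, from rat cortical cultures on MEA plates recorded on days 5, 7, 9 and 12. Continuous compound exposure from plating; trapezoidal AUC fitted downward relative to DMSO.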

[12] = CCTE_Shafer_MEA_dev_burst_duration_mean: CCTE's Neural Network Formation Assay for Mean Burst Duration, Shafer Lab (AID 2284045)
In short: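 Network-formation assay in primary rat cortical neurons; treatment spans twelve days of development. Mean burst duration per well is integrated by trapezoidal AUC and fitted in the loss-of-signal direction against DMSO baseline.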

[13] = CCTE_Shafer_MEA_dev_interburst_interval_mean: CCTE's Neural Network Formation Assay for Mean Interburst Interval, Shafer Lab (AID 2284046);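 also: well-mean interburst interval of bursting electrodes as AUC over four recording days; curve fitted for decrease in interburst interval relative to DMSO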
In short: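 Developing rat cortical networks on 48-well MEAs receive compound from the day of plating. Burst intervals from each active electrode are averaged per well, and AUC over the recording days is fitted in the negative direction against DMSO.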

[14] = CCTE_Shafer_MEA_dev_network_spike_number: CCTE's Neural Network Formation Assay for Number of Network Spikes, Shafer Lab (AID 2284048);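 also: synchronized bursts across electrodes counted on days 5 7 9 12 and integrated as AUC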
In short: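 Extracellular recordings from 16-electrode wells track network formation in rat cortical cultures under continuous treatment from plating. The endpoint is network spike number, expressed as AUC across DIV 5–12 relative to DMSO vehicle.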

[15] = CCTE_Shafer_MEA_dev_network_spike_peak: CCTE's Neural Network Formation Assay for Mean Number of Electrodes in Network Spike, Shafer Lab (AID 2284049);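 also: fitted for loss of signal meaning fewer electrodes in network spikes than DMSO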
In short: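 Continuous 12-day exposure of rat cortical cultures, starting at plating, on MEA plates. Endpoint: electrodes participating in network-spike peaks, AUC across DIV 5–12, DMSO as negative control.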

[16] = CCTE_Shafer_MEA_dev_spike_duration_mean: CCTE's Neural Network Formation Assay for Mean Spike Duration, Shafer Lab (AID 2284051);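 also: mean network spike duration pooled as area under curve over DIV 5 to 12 recordings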
In short: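 Readout is the average length of network spikes, clustered firing across electrodes, summed over DIV 5, 7, 9 and 12 as area under the curve. Neurons from rat cortex developed networks on MEA plates under continuous 12-day exposure.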

[17] = CCTE_Shafer_MEA_dev_network_spike_duration_std: CCTE's Neural Network Formation Assay for Standard Deviation of Network Spike Duration, Shafer Lab (AID 2284052);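 also: area under curve of spike duration SD across recording days 5 to 12; hits are decreases in network spike duration SD versus DMSO vehicle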
In short: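 Read-out is the trapezoidal area-under-the-curve across recordings made on days 5, 7, 9 and 12, fitted in the negative direction against DMSO baseline. Neurons were primary rat cortical cells treated from day 0, with treatment renewed at each feed.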

[18] = CCTE_Shafer_MEA_dev_per_network_spike_spike_number_mean: CCTE's Neural Network Formation Assay for Mean Number of Spikes in a Network Spike, Shafer Lab (AID 2284053)
In short: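 Continuous twelve-day exposure of developing rat cortical networks grown over 16 microelectrodes per well; spontaneous firing is captured at four time points, and the per-network-spike spike number is integrated over development by trapezoidal AUC.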

[19] = CCTE_Shafer_MEA_dev_per_network_spike_spike_percent: CCTE's Neural Network Formation Assay for Percent of Spikes in a Network Spike, Shafer Lab (AID 2284054)
In short: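 Developing networks of rat cortical neurons are dosed at day 0 and recorded extracellularly four times up to day 12. The endpoint is the area under the curve of percent spikes in network spikes, fitted in the negative direction relative to DMSO.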

[20] = CCTE_Shafer_MEA_dev_LDH: CCTE's Lactate Dehydrogenase Assay for Cytotoxicity in the Neural Network Formation Assay, Shafer Lab (AID 2284068; active = hit-call score of the fitted dose curve at least 0.9, where 1 is the maximum;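 also: exposure for twelve days from plating with re-dosing on DIV 5 and 9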)
In short: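 Cytotoxicity companion to network-formation recordings: rat cortical neurons received compound over 12 days of development, re-dosed at DIV 5 and 9 feeds. Viability was inferred from LDH enzyme activity relative to DMSO.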

[21] = CCTE_Shafer_MEA_dev_AB: CCTE's Alamar Blue Assay for Cytotoxicity in the Neural Network Formation Assay, Shafer Lab (AID 2284083; active = hit-call score of the fitted dose curve at least 0.9, where 1 is the maximum;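 also: resazurin reduction fluorescence as viability of cultured neurons; twelve days of exposure from plating with re-dosing on DIV 5 and 9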)
In short: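 Fluorescent resazurin reduction serves as the viability read-out, with DMSO as negative control and baseline. Cells were primary rat cortical neurons grown on MEA plates and dosed from day 0 to day 12, treatment renewed on DIV 5 and 9.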

[22] = CCTE_Shafer_MEA_dev_mutual_information_norm: CCTE's Neural Network Formation Assay for Mutual Information Normalization, Shafer Lab (AID 2284091)
In short: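 Exposure of primary rat cortical neurons began at plating and ran to DIV 12, with full media and treatment renewal after DIV 5 and 9 recordings. Mutual information AUC (DIV 5–12) was analysed for loss versus DMSO.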

[23] = CCTE_Shafer_MEA_dev_correlation_coefficient_mean: CCTE's Neural Network Formation Assay for Mean Correlation Coefficient, Shafer Lab (AID 2284093)
In short: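 Read-out: well-mean correlation coefficient of spike trains between electrode pairs, collapsed over four recording days as trapezoidal area-under-the-curve. Developing rat cortical neuron networks grown on MEAs received test chemical continuously from plating.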

[24] = UKN2_HCS_IMR90_neural_migration: University of Konstanz (UKN) Leist Lab Neural Crest Cell Migration Assay in human induced IMR90 Pluripotent Stem Cells (UKN2) (AID 2284204); details: actives raise or lower the signal
In short: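 Using a 96-well stopper format with PLO/laminin/fibronectin coating, neural crest cells from iPSC migrate in cytokine-supplemented N2-S medium; after 24 h, chemicals are applied for a further 24 h, then cells are imaged after dye staining.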

[25] = IUF_NPC1b_proliferation_BrdU_72hr: Leibniz Research Institute for Environmental Medicine (IUF) 72-hour Neural Progenitor Cell Bromodeoxyuridine (BrdU) Proliferation Assay (NPC1b) (AID 2284207)
In short: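 Neural progenitor spheres of human fetal origin are treated for three days; BrdU added for the last 16 h is quantified by luminescence ELISA, with DMSO as baseline and EGF/FGF omission as positive control.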

[26] = IUF_NPC1a_proliferation_area_72hr: Leibniz Research Institute for Environmental Medicine (IUF) 72-hour Neural Progenitor Cell Proliferation Area Assay (NPC1a) (AID 2284208)
In short: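 Proliferation read as increase in sphere area by phase-contrast imaging over 72 h continuous compound exposure (no renewal) of hNPC spheres grown with EGF/FGF at 37C, 5% CO2. Growth-factor withdrawal served as positive control; DMSO as baseline.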

Measured: AC50

[Cl-].[Cl-].[NH2-].[NH2-].[Pt+4]
active: [9] 10.4 µM | [10] 5.08 µM | [15] 9.92 µM | [20] 81 µM | [25] 5.68 µM | [26] 34.9 µM
inactive: [1] | [2] | [3] | [4] | [5] | [6] | [7] | [8] | [11] | [12] | [13] | [14] | [16] | [17] | [18] | [19] | [21] | [22] | [23] | [24]
